# Source: PubChem (National Center for Advancing Translational Sciences (NCATS))
# Most compounds without a hit are left out; they make up all but 7.4% or so of the library.
# Luc counter – Kinase-Glo luciferase inhibition (counter-screen) | Q27757 | Potency, µM (titrated, usually from 38.3 µM), for inactives: top-dose activity change, negative = inhibition, actives largely listed as inhibitors | Kinase-Glo luciferase, ATP luminescence, 8 min | hit rate 0.28% among 200,000; further: on the % scale 0 is the no-effect control and ±100 the full control effect; nearly all actives have a fitted effect of over 60% in size
#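 Inhibition of Kinase-Glo luciferase light generation was assessed at 10 uM ATP in pH 7.2 imidazole buffer, with luminescence measured after eight minutes at ambient temperature.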
# FLuc counter – counter-screen for miR-21 project: firefly luciferase inhibitors or activators; Potency, µM (titrated, usually from 57.5 µM), for the others: at the highest dose activity change, negative = inhibition, most hits filed as inhibitors; hit rate 6.9% among 360,000; purified FLuc, Km substrates, luminescence inhibition; P08659;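 further: plate controls were vehicle for no effect and reference inhibitor for full effect; nearly all actives have a fitted effect of over 55% in size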
# Target sequence (P08659 whole entry, looked up): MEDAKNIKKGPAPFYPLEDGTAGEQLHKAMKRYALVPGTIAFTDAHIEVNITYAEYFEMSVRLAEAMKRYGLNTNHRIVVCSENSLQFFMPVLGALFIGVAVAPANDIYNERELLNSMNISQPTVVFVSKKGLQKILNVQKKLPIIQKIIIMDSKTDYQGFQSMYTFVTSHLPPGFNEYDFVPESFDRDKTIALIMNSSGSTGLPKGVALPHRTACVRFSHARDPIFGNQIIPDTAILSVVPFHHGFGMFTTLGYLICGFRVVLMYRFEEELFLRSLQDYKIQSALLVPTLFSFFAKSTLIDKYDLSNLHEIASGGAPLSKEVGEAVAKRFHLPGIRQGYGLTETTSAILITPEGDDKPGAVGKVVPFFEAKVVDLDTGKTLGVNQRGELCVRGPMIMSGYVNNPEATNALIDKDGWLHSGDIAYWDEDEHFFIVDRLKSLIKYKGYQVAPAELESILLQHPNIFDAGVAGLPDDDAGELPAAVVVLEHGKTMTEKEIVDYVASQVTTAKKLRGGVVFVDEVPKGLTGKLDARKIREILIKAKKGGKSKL
#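 Biochemical qHTS of compounds, final roughly 60 µM downward over six points, against 10 nM purified firefly luciferase using Km concentrations of substrates (10 uM D-luciferin, 10 uM ATP) in Tris acetate pH 7.5 buffer; luminescence output.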
# Rab9 prom act – activates the Rab9 promoter. hit rate 2.8% among 320,000. Potency, µM (top dose mostly 9.22 µM), inactives show at the highest dose activation, negative = inhibition, actives largely listed as activators. AID 485297. Huh7 Rab9 promoter-luciferase reporter, luminescence, 24 h; further: % of control where 0% means no effect; nearly all actives have a fitted effect of over 60% in size
#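 Huh7 reporter line, Rab9 promoter upstream of luciferase. Compound exposure 24 h at 37 °C in reduced-serum medium with 10% FBS. Read-out: luminescence.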
# SMN2 splice enh – enhancers of SMN2 splice variant expression | HEK293 SMN2-luciferase splicing reporter, luminescence, 30-36 h | Potency, µM (series often up to 46.1 µM), for inactives: top-dose activity change, positive = activation, most hits filed as activators | hit rate 2.8% among 210,000 | AID 1458; further: % of control where 0% means no effect; nearly all actives have a fitted effect of over 55% in size
#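 HEK293 cells carry an SMN2 minigene-luciferase reporter in which exon 7 inclusion puts luciferase in frame. Cells were seeded at 2000 cells/well, attached for 10-12 hours, then exposed to compounds for 30-36 hours at 37C before ONE-Glo luminescence.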
# NPC1 promoter act – NPC1 promoter activation; Potency, µM (doses to about 9.22 µM), for inactives: top-dose activation, hits mostly activators; Huh7 NPC1 promoter luciferase reporter, 24 h; hit rate 2.4% among 320,000; AID 485313; further: % of control where 0% means no effect; nearly all actives have a fitted effect of over 60% in size
#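 Huh7 reporter cells (NPC1 promoter driving luciferase) are dosed with compound for 24 h at 37 °C, 5% CO2; luciferase detection reagent is then added and luminescence measured after 10 min at ambient temperature.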
# ELG1 genotoxic – induces genotoxicity in HEK293T cells with luciferase-tagged ELG1. HEK293T ELG1-luciferase reporter, luminescence, 16 h. Potency, µM (highest dose often 46 µM), without a hit: top-dose activity change, positive = activation, actives largely listed as activators. hit rate 1.3% among 330,000; further: % of control where 0% means no effect; nearly all actives have a fitted effect of over 60% in size
#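 Reporter readout depends on ELG1 protein level, which increases with genetic stress. After 16 hr compound exposure at 37 °C, luciferase activity was quantified using ONE-Glo.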
# An asterisk follows results filed as active; u = inconclusive; x = no result shown; [ ] = remark or other dose. The call rests on the fitted dose curve; in most records, active means well fitted curve in the direction sought with a large enough effect; inconclusive means small, poorly fitted or top-dose-only effect, or another doubt; inactive means no such curve, though single readings can be large; an effect the other way counts as inactive or inconclusive. Potency means the concentration at half of the fitted maximal effect.
SMILES,Luc counter,FLuc counter,Rab9 prom act,SMN2 splice enh,NPC1 promoter act,ELG1 genotoxic
COc1ccc(C2CC(c3c(O)cc(C)oc3=O)=NCCS2)c(OC)c1 (stereo not drawn),-10%,11µM*,-7%,u,u,10µM*
CCCCCOC(=O)Nc1nnc(CCCCC)s1,-3%,2%,-5%,25%,0%,2%
CC(=O)Nc1ccc(N=Nc2c(C)[nH]n(C(N)=S)c2=O)cc1,1%,15µM*,u,43%,29%,u
Clc1ccccc1CSc1cc2c(nn1)-c1ccccc1CC2,3%,5.4µM*,2.5µM*,20µM*,u,u
COc1ccc(-c2csc(Nc3ccccc3)n2)cc1,-4%,3µM*,1µM*,4µM*,2.2µM*,2.1µM*
CC(=O)c1cccc(NC(=O)c2sc3nc4c(cc3c2N)CCCC4)c1,x,0.54µM*,x,17%,x,x
O=C(CCNC(=O)c1ccc(Br)cc1)Nc1nccs1,1%,-16%,12%,-5%,1%,1%
O=C(CN(C(=O)c1csnn1)c1cccc(C(F)(F)F)c1)NC1CCCC1,x,2%,-5%,x,1%,-12%
Cc1ccccc1NC(=O)CN1C(=O)c2ccccc2C1=O,x,-5%,-6%,x,2%,-2%
c1ccc(COc2ccc(OCCOCCn3cncn3)cc2)cc1,-3%,8.5µM*,1.3µM*,8.9µM*,1.4µM*,5.2µM*
O=C(N/N=C/c1ccccc1[N+](=O)[O-])c1ccc2nc[nH]c2c1,x,13µM*,2.8µM*,x,u,u
COC(=O)c1c(-c2cccs2)csc1NC(=O)COc1ccccc1,x,6.7µM*,x,x,x,x
C=CCc1ccc(OC)c(OC)c1,x,2%,-5%,-2%,2%,3%
Cc1ccc(Cl)cc1NC(=O)CCn1c(=O)c2cccn2c2cccnc21,x,1%,x,x,x,x
Cc1c(-n2c(SCC(=O)C(C)(C)C)nc3ccccc3c2=O)c(=O)n(-c2ccccc2)n1C,2%,0%,-6%,7%,-1%,-2%
Cc1cc(-c2ccc3ccccc3c2)n2ncnc2n1,-3%,-2%,-6%,-2%,-1%,0%
CCN(CC)c1ccc(/C=C/C(=O)c2cccnc2)cc1,-4%,-1%,-1%,3%,0%,-6%
COc1ccc(NS(=O)(=O)c2cccc(C(=O)NNC(=O)c3ccc(C)o3)c2)cc1,x,-1%,-5%,x,-3%,-2%
COc1ccc2cc(CCC(C)=O)ccc2c1,-2%,u,u,13µM*,u,x
COC(=O)c1cccc(NC(=O)c2cccc(OC)c2)c1,u,12µM*,x,u,x,x
O=c1oc(-c2cc3ccccc3o2)nc2sc3c(c12)CCCC3,-12%,2.4µM*,u,u,u,14%
CC(C)c1cc(C(=O)N/N=C/c2cccnc2)cs1,0%,u,-5%,u,-1%,16%
c1ccc2oc(-c3csc(NCC4CCCO4)n3)cc2c1 (stereo not drawn),5%,1.5µM*,0.4µM*,u,1.6µM*,2.3µM*
NC(=O)N/N=C/c1ccc(-c2ccc(S(=O)(=O)Nc3ncccn3)cc2)o1,x,5%,-3%,x,-1%,0%
O=C(CCCN1C(=O)/C(=C/c2ccccc2OC(F)F)SC1=S)Nc1cccnc1,x,x,x,x,x,-8%
Cn1nc(C(=O)Nc2cc(F)ccc2F)c2c1-c1ccccc1SC2,x,-1%,x,x,x,x
COc1ccc(-c2nc(NC(=O)CSc3nnc4ccccn34)ns2)cc1,2%,12µM*,2%,18%,30%,-6%
Oc1ccc(Cl)cc1C=Nc1cnc2ccccc2c1,-2%[7.66 µM],x,x,-1%[9.22 µM],x,x
